# A number with no mark means an inactive call. Results filed as inconclusive are left out. Where a call stands in place of a potency, no number is given. Calls of active or inactive are those of the source. Unless noted, calls follow the shape of the dose curve; as a rule, active = well fitted curve in the direction sought with a large enough effect; inconclusive = small, poorly fitted or top-dose-only effect, or another doubt; inactive = no such curve, though single readings can be large; an effect the other way counts as inactive or inconclusive.
# Columns and labels:
# [1] = molecular target: Glucocorticoid receptor (Homo sapiens) (UniProt P04150); test: GR-GFP Redistribution (AID 450;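 active = compounds whose dose series gives a full or clear partial fitted curve of increased nuclear translocation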; also: potency is read from the fitted curve at half-maximal effect); conditions: U2OS GR-GFP nuclear translocation, laser cytometry, 2 h
# Chain of Glucocorticoid receptor (Homo sapiens) (P04150 whole entry, looked up, the tested form may be a part): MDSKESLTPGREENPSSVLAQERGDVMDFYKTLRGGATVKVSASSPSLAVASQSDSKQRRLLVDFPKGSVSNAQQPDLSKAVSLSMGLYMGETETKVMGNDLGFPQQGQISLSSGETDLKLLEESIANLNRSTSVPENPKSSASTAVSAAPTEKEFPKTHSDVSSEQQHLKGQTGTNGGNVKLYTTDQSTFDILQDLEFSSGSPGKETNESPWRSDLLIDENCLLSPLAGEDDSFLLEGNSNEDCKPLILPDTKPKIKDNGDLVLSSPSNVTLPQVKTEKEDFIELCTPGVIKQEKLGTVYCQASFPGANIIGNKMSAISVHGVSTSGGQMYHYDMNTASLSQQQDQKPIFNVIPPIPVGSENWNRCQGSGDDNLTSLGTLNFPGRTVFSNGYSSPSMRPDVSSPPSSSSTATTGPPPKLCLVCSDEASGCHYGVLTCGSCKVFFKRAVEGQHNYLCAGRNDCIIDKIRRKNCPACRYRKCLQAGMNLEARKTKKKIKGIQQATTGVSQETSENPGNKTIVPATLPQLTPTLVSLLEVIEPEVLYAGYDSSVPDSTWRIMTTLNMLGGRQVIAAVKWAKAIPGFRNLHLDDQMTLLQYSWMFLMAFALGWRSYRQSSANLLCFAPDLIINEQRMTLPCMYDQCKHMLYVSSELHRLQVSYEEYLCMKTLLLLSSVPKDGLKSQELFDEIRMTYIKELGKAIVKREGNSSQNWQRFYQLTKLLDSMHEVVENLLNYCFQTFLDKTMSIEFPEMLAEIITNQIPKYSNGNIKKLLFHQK
# [2] = molecular target: Glucocorticoid receptor (Homo sapiens) (UniProt P04150); test: GR-EFC Redistribution (AID 451; calls by dose curve; also: potency is read from the fitted curve at half-maximal effect); conditions: CHO-K1 GR-EFC translocation, beta-gal luminescence, 2 h
# Method in brief: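 CHO-K1 cells expressing nuclear EA and GR-ED fragments of b-gal; compounds titrated up to 46 uM final, 2 h at 37 C. GR nuclear translocation read as complemented b-gal luminescence after 1 h RT detection.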
# [3] = molecular target: Mitogen-activated protein kinase 10 (Mus musculus) (UniProt Q61831); test: JNK3 AlphaScreen Assay (AID 530; active = well fitted curve in either direction with a large enough effect, not every such curve was filed as active;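 also: kinase came from lysate of stimulated human HepG2 cells; signal reports phosphorylation of biotinylated GST-cJun 1-79 at Ser73 with 10 µM ATP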); conditions: JNK3 lysate, c-Jun phosphorylation; series mostly up to 57.1 µM
# Method in brief: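 HepG2 lysate (IL-1b/TNFa pre-activated) + biotin-GST-cJun 1-79 + anti-pSer73 cJun; cpd titration, 15 min RT; ATP 10 uM start; Tris pH 7.6, MgCl2, DTT, vanadate; beads in EDTA buffer; AlphaScreen.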
# [4] = molecular target: 3',5'-cyclic-AMP phosphodiesterase 4B (Homo sapiens) (UniProt Q07343); test: qHTS Assay for Inhibitors of PDE-IV (AID 607; active = well fitted activation curve with a large enough effect in the main read-out, with a control signal flat, not every such curve was filed as active); conditions: HEK293 ACTOne CNG channel cells, membrane potential fluorescence; series mostly up to 22.9 µM
# Chain of 3',5'-cyclic-AMP phosphodiesterase 4B (Homo sapiens) (Q07343 whole entry, looked up): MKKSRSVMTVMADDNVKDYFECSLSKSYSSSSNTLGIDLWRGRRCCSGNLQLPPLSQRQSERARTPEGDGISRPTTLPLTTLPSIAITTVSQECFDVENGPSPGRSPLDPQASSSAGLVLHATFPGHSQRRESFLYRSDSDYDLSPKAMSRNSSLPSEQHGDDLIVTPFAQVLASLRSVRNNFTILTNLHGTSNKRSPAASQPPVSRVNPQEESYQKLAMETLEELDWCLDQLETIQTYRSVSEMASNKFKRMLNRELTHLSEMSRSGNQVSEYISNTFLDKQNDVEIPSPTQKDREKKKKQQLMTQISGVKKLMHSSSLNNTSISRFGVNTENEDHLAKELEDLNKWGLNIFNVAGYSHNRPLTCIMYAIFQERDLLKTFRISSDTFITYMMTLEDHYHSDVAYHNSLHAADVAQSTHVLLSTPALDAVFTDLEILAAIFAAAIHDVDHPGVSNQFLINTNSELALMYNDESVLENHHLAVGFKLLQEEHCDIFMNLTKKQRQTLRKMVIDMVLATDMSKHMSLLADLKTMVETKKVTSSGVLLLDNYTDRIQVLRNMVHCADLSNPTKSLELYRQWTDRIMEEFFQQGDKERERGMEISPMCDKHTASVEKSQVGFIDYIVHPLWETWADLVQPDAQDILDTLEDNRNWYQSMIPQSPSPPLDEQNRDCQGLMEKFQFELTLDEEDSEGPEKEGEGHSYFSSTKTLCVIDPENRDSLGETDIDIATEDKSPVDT
# Method in brief: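 Live HEK293 cells with a modified cyclic nucleotide-gated (CNG) channel report intracellular cAMP via membrane-potential dye fluorescence (ex 535/em 590 nm). Endogenous PDE-IV was targeted. Compounds were tested at up to 22.9 uM final; RO 20-1724 100 uM served as control.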
# [5] = molecular target: Cytochrome P450 3A4 (Homo sapiens) (UniProt P08684); test: qHTS Assay for Inhibitors and Substrates of Cytochrome P450 3A4 (AID 884); conditions: recombinant CYP3A4, Luciferin-PPXE luminescence; series mostly up to 57.1 µM; also: nearly all actives have a fitted effect of over 50% in size; also: potency is read from the fitted curve at half-maximal effect
# Chain of Cytochrome P450 3A4 (Homo sapiens) (P08684 whole entry, looked up): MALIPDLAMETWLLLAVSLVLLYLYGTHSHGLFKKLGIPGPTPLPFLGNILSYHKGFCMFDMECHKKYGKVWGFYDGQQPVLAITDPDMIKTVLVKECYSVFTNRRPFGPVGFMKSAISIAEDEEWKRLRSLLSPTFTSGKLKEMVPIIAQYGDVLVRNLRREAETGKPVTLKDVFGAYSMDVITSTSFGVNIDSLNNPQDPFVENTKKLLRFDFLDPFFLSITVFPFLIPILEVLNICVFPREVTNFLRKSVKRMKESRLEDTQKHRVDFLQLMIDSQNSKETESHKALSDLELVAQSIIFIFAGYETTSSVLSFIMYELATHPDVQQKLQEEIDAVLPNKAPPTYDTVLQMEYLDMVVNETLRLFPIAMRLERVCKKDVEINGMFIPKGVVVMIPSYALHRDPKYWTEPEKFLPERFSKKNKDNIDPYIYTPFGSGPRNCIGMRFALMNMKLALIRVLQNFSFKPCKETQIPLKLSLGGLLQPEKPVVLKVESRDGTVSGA
# Method in brief: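 Luminescent readout of luciferin produced by CYP3A4 (20 nM) dealkylation of Luciferin-PPXE, 25 uM (its KM). NADPH-driven reaction ran 60 min at RT after 10 min compound preincubation; data scaled to 57 uM ketoconazole as 100% inhibition.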
# [6] = molecular target: Ubiquitin carboxyl-terminal hydrolase 1 (Homo sapiens) (UniProt O94782); test: Inhibitors of USP1/UAF1: Pilot qHTS (AID 504865); conditions: purified USP1/UAF1, Ub-rhodamine cleavage fluorescence; series mostly up to 114 µM; also: nearly all actives have a fitted effect of over 35% in size; also: potency is read from the fitted curve at half-maximal effect
# Chain of Ubiquitin carboxyl-terminal hydrolase 1 (Homo sapiens) (O94782 whole entry, looked up): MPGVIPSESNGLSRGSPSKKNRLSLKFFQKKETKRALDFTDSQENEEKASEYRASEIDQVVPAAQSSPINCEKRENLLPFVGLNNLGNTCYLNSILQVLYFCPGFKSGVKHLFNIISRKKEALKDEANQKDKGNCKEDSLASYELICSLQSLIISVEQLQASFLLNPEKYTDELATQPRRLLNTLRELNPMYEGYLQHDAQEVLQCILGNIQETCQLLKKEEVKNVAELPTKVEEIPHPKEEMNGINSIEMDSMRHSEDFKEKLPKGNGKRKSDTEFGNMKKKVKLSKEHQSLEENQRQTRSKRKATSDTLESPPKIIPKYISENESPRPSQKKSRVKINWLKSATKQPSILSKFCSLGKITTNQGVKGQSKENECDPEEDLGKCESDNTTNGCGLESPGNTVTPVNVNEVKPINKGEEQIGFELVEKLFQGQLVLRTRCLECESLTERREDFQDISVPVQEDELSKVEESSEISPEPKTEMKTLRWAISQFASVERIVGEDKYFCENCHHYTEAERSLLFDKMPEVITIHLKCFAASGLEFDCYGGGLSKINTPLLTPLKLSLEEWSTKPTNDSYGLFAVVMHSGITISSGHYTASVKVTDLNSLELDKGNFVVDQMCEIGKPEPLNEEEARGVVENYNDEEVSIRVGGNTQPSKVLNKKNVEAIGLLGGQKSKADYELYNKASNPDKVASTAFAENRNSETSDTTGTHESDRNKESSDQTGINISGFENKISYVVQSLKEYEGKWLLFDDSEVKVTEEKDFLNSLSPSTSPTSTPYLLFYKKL
# Method in brief: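 1nM USP1/UAF1 + cpd, 15 min RT; start w/ Ub-Rho 150nM final; kinetic FL 480/540 nm, 6 reads q60 s. Buffer 50mM HEPES pH 7.8, 0.5mM EDTA, 1mM TCEP, 0.01% Tween-20, 0.1 mg/ml BSA.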
# [7] = molecular target: DNA dC->dU-editing enzyme APOBEC-3G (Homo sapiens) (UniProt Q9HC16); test: qHTS for inhibitors of Vif-A3G interactions: Validation (AID 588379); conditions: Vif-A3G protein interaction assay; series mostly up to 46.1 µM
# Chain of DNA dC->dU-editing enzyme APOBEC-3G (Homo sapiens) (Q9HC16 whole entry, looked up): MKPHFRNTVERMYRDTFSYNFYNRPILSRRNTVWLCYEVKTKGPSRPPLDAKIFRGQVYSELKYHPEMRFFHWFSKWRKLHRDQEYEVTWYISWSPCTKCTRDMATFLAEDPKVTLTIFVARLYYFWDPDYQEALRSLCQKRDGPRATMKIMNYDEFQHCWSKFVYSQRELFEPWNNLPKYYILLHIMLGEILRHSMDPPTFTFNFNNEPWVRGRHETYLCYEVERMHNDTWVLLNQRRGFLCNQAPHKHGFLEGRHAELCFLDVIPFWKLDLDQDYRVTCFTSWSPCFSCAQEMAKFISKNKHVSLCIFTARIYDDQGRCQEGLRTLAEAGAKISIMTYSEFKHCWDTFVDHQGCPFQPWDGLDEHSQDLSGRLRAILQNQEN
# Method in brief: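 Yellow fluorescence (Ex 488, Em 500-530) of Vif-coexpressing HeLa A3G-eYFP cells, scanned by Acumen cytometer, reports blocked A3G degradation. Cells plated at 700/well overnight at 37 deg C before compound addition, then a further overnight compound incubation at 37 deg C.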
# [8] = system: Zika virus NS2B-NS3 protease; test: Primary screen GU AMC qHTS for Zika virus inhibitors (AID 1347154); conditions: Zika NS2B-NS3 unlinked protease, AMC fluorogenic substrate; series mostly up to 54.1 µM; also: nearly all actives have a fitted effect of over 70% in size
# Method in brief: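 Unlinked Zika NS2B hydrophilic domain–NS3 protease complex at 25 nM in 10 mM Tris-HCl pH 8.0, 0.01% Tween 20, with an AMC peptide substrate. Fluorescence change (340/450 nm) over 15 min at room temperature, normalized to controls, fitted to 4-parameter Hill.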
# [9] = Primary qHTS for small molecule stabilizers of the endoplasmic reticulum resident proteome: Secreted ER Calcium Modulated Protein (SERCaMP) assay (AID 1508630); conditions: SH-SY5Y GLuc-SERCaMP (Gaussia luciferase released on ER calcium loss) secretion, thapsigargin, luminescence; series mostly up to 38.4 µM
# Method in brief: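 The SH-SY5Y reporter protocol was run at 3 concentrations up to 38.3 uM (primary) or 11 concentrations (follow-up): 16 h compound, 100 nM thapsigargin for 4 h, then extracellular luciferase luminescence.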
# [10] = molecular target: Cytochrome P450 3A4 (Homo sapiens) (UniProt P08684); test: qHTS Assay for Activators of Cytochrome P450 3A4 (AID 885); conditions: recombinant CYP3A4, Luciferin-PPXE luminescence, 60 min; series mostly up to 57.1 µM; also: nearly all actives have a fitted effect of over 65% in size
# Method in brief: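 Using 20nM recombinant human CYP3A4 in potassium phosphate (200mM), substrate Luciferin-PPXE at 25uM, luminescent luciferin detection followed a 60-min RT NADPH reaction; data scaled to 57 uM ketoconazole.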
# [11] = molecular target: Cytochrome P450 2C19 (Homo sapiens) (UniProt P33261); test: qHTS Assay for Inhibitors and Substrates of Cytochrome P450 2C19 (AID 899); conditions: recombinant CYP2C19, luciferin-H EGE luminescence; series mostly up to 57.1 µM; also: potency is read from the fitted curve at half-maximal effect; nearly all actives have a fitted effect of over 60% in size
# Chain of Cytochrome P450 2C19 (Homo sapiens) (P33261 whole entry, looked up): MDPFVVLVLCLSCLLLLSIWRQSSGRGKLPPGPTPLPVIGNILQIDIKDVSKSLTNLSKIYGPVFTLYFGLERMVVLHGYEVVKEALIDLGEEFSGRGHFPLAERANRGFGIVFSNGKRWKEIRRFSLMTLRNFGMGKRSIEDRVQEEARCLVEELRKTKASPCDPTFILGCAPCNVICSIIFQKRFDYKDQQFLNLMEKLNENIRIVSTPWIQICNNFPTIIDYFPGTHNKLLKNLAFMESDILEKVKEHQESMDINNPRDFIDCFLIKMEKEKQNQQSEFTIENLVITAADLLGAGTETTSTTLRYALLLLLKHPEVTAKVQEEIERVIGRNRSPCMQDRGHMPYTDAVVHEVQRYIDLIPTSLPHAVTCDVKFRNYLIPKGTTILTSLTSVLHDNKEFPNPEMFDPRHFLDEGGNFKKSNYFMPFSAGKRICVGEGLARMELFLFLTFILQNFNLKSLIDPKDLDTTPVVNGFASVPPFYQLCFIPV
# Method in brief: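 5 nM human CYP2C19 with 10uM Luciferin-H EGE (at KM) in 50mM KPO4, compound preincubated 10 min at 37C, then NADPH regeneration for 60 min at 37C. Luciferin read by luminescence after detection reagent; normalized to 57uM ketoconazole as full inhibition.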
SMILES,Potency [1] [µM],Potency [2] [µM],Potency [3],Potency [4],Potency [5],Potency [6],Potency [7],Potency [8],Potency [9],Potency [10],Potency [11]
O=C(NC1CCN(Cc2ccccc2)CC1)c1ccc(I)cc1,> 46,> 46,inactive,inactive,inactive,inactive,inactive,inactive,inactive,,
CN1CCc2cc3c(cc2[C@@H]1[C@@H]1C(=O)Oc2c1ccc1c2OCO1)OCO3,> 46,> 46,inactive,,1.26 µM (active),,inactive,inactive,inactive,inactive,0.02 µM (active)
Cc1ccc(-c2nn(CC(C)(C)C)c3ncnc(N)c23)cc1,> 46,> 46,inactive,,,,inactive,inactive,inactive,,
CCCCCCCCCCCCC(=O)N1CCCC[C@H]1CNC(=O)[C@@H](N)CCCCN,> 46,> 46,,inactive,,50.1 µM (active),inactive,inactive,inactive,,7.94 µM (active)
Cc1c(-c2ccc(Cl)cc2)noc1C1CCN(CCc2ccccc2)CC1,> 46,> 46,,inactive,,,,inactive,inactive,,
CNC(=O)[C@H]1O[C@H](n2cnc3c(NCc4cccc(I)c4)ncnc32)[C@@H](O)[C@@H]1O,> 46,> 46,inactive,,,,inactive,inactive,inactive,inactive,
